Drawing on PubChem BioAssay AID2642 (Johns Hopkins Ion Channel Center, 2010), this text covers B-score for 73 compounds.

The whole screen tested about 310,000 compounds, of which about 3,900 (1.3%) were called active.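 Rule for the calls: active = compounds whose thallium flux B-score, printed positive for inhibition, exceeds three library SD while starting fluorescence stays within three; inactive = the rest.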 The list comes from a sample in which actives are over-represented; it also holds similar structures and randomly drawn compounds.

The target in this assay is Potassium voltage-gated channel subfamily KQT member 1 (Homo sapiens) (UniProt P51787). Nature of the assay: inhibitors of human KCNQ1 channel, primary screen, cell-based, thallium flux, high-throughput (AID 2642).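 Note: channel opened by potassium depolarization with thallium stimulus after 20 min compound exposure.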 The conditions noted are these: CHO-K1 KCNQ1, FluxOR thallium flux fluorescence, at 10 µM; hits give high values.
Chain of Potassium voltage-gated channel subfamily KQT member 1 (Homo sapiens) (P51787 whole entry, looked up): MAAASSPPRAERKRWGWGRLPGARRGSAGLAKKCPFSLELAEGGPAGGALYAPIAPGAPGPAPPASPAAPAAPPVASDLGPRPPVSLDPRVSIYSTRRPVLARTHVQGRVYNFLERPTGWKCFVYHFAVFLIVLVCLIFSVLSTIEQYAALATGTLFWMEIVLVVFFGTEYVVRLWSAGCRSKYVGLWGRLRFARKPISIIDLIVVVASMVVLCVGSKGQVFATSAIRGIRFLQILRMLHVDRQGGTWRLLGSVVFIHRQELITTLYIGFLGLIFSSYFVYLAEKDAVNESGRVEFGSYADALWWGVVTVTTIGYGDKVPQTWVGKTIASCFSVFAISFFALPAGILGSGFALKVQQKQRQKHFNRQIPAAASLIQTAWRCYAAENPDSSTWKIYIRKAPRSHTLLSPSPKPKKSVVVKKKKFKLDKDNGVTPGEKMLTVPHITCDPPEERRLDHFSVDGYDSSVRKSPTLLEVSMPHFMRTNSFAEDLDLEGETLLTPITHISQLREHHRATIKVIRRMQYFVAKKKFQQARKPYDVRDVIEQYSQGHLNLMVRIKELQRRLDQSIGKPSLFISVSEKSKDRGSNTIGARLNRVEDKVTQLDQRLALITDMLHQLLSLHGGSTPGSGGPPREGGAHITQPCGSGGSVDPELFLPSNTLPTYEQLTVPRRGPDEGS
For the compound `COC(=O)c1ccc(NC(=O)c2cc(Cl)ccc2OC)cc1`, the B-score result was “inactive”. Turning to `CSCCC(NC(=O)COc1ccccc1)C(=O)OCCOc1ccc(Br)cc1` (stereo not drawn), the B-score entry is “inactive”. Next, `Cc1ccccc1C(=O)NCC(c1ccco1)N1CCc2ccccc21` (stereo not drawn): “inactive”. With `CCOc1cc(CN2CCCC(CO)(Cc3ccc(F)cc3F)C2)ccc1OC` (stereo not drawn), the B-score entry is “inactive”.

For `CC1C(=O)Nc2ccc(S(=O)(=O)N3CCN(c4ccccc4F)CC3)cc2NC1=O` (stereo not drawn), the B-score result is “inactive”.

Regarding `CN(C)CCCN1C(=O)CSC1c1ccc([N+](=O)[O-])cc1` (stereo not drawn), the B-score result was “inactive”. Consider `COc1cnn(-c2ccc([N+](=O)[O-])cc2)c(=O)c1Cl`, for which the B-score result is “inactive”. Turning to `COc1ccc(NC(=O)NNC(=O)COc2cc(C)c(Cl)c(C)c2)c(OC)c1`, the B-score result was “inactive”.

For `COc1cccc(C(=O)Nc2nnc(S(=O)(=O)N(C)c3ccccc3)s2)c1`, the B-score entry was “inactive”. The same measure for `Cc1ccccc1Cn1c2ccccc2c2cnn(CC(=O)NCc3ccco3)c(=O)c21`: “inactive”; for `Cc1ccc(-c2nc(-c3cccnc3)sc2CC(=O)Nc2ccc(C)c(Cl)c2)cc1`: 11 (active); for `COCCNC(=O)CN(Cc1ccco1)C(=O)CCC(=O)Nc1nccs1`: “inactive”. As to `CCc1nnc(NC(=O)CSc2nnc(Cc3ccccc3)n2-c2ccc(OC)cc2)s1`, the B-score was 11 (active). Turning to `CS(=O)(=O)N(CC(=O)Nc1ccc(F)cc1)C1CCCCC1`, the B-score entry was “inactive”. As to `O=C(Nc1sc2c(c1C(=O)O)CCC2)c1ccccc1F`, the B-score result is “inactive”.

With `COc1ccc(C(=O)NC2CCCc3c2cnn3-c2cccc(C)c2C)c(OC)n1` (stereo not drawn), the B-score is 11 (active). Next, `CCOC(=O)c1nnn(-c2nonc2-n2cccc2)c1CN1CCC(C(=O)OCC)CC1`: “inactive”; `CC(=O)NCC(=O)NC1CCCc2c1cnn2-c1ccccc1F` (stereo not drawn): “inactive”; `Cc1cc(C)cc(N(CC(=O)NCC2CCCO2)S(=O)(=O)c2c(C)noc2C)c1` (stereo not drawn): “inactive”. Next, `CCOC(=O)CCc1c(C)c(C#N)c2[nH]c3ccccc3n2c1=O`: “inactive”; `O=C(Nc1ncc([N+](=O)[O-])s1)C1COc2ccccc2O1` (stereo not drawn): “inactive”; `CCCCCCCCn1c2c(c(=N)c3c1CCC3)CCCC2`: 10 (active). For `O=C(CN1C(=O)NC2(CCCCCC2)C1=O)NC1CC1`, the B-score result was “inactive”.

As for `Cn1nccc1C(=O)NC1CCCc2c1cnn2-c1ccccc1F` (stereo not drawn), the B-score is 6 (active).

`COCCN1C(=O)C(=O)/C(=C(/O)c2ccc(S(=O)(=O)N3CCOCC3)cc2)C1c1ccc(O)c(OC)c1` (stereo not drawn): the B-score result is “inactive”. For `Fc1ccc(/C=N/n2c(COc3ccccc3)n[nH]c2=S)cc1`, the B-score entry was “inactive”. For `CCNC(=S)N(CCN(CC)CC)Cc1cc2cc3c(cc2[nH]c1=O)OCO3`, the B-score result was “inactive”.

As to `Cc1ccc(Cl)cc1NC(=O)COC(=O)CC(C)(C)C`, the B-score result was “inactive”. As for `O=C(/C=C/Sc1ncn[nH]1)c1ccc(Cl)cc1`, the B-score was 7 (active). Turning to `CCC(=O)Nc1nc(C)c(C(=O)Nc2cccc(Cl)c2)s1`, the B-score result was “inactive”. The same measure for `CC(=O)N(C1=C(Cl)C(=O)c2ccccc2C1=O)c1ccc(C(=O)O)cc1`: 17 (active). Next, `O=C(Nc1nnc(COc2ccccc2)s1)Nc1ccccc1F`: “inactive”; `O=C(O)c1ccc(N/N=C/c2cn(-c3ccccc3)nc2-c2cccs2)cc1`: “inactive”; `CC1CCN(CCC(=O)Nc2ccccc2)CC1`: “inactive”. Take `NC(=O)C1CCN(C(=O)c2cn(-c3ccccc3)nc2-c2cccnc2)CC1`: the B-score result is “inactive”. Next, `COc1cccc(OCCCN2CCCCCC2)c1`: “inactive”; `N#C/C(=C/c1ccc(N2CCOCC2)o1)C(=O)N1CCOCC1`: “inactive”. Consider `CCOC(=O)C1CCc2nc3ccccc3c(=O)n21` (stereo not drawn), for which the B-score result was “inactive”. The same measure for `CCc1ccc(NC(=O)COC(=O)c2cccs2)cc1`: “inactive”; for `O=C(NCc1ccncc1)NC12CC3CC(CC(C3)C1)C2`: “inactive”. Next, `CCOC(=O)/C(C#N)=C/c1ccc(N2CCN(Cc3ccccc3)CC2)cc1`: “inactive”; `O=C(N/N=C/C=C/c1ccccc1)C1CC1(c1ccccc1)c1ccccc1` (stereo not drawn): “inactive”; `CC(C(=O)NCC1CCCCC1)N(C)Cc1cccc(Cl)c1` (stereo not drawn): 8 (active).

For `COC(=O)c1ccc(NC(=O)Nc2ccc(C)cc2)cc1`, the B-score was 7 (active). With `c1ccc(-c2ccc3c(c2)NC(C2Nc4cc(-c5ccccc5)ccc4O2)O3)cc1` (stereo not drawn), the B-score entry was “inactive”. The same measure for `CCCNC(=O)c1ccc(N2CCC3(CC2)CC(c2ccc(Cl)cc2)=NO3)c([N+](=O)[O-])c1`: “inactive”. For `CCOc1ccc2ccccc2c1/C=N/NC(=O)c1c(C)cc(C)[nH]c1=O`, the B-score result is “inactive”.

Take `O=C(Nn1c(SCc2ccc([N+](=O)[O-])cc2)nc2ccccc2c1=O)c1ccc(F)cc1`: the B-score was 9 (active). For `COc1cccc(NC(=S)NCc2ccco2)c1`, the B-score result is “inactive”. The same measure for `Cc1cc(Br)ccc1NC(=O)c1sc2ncn(CC(=O)N3CCN(c4ccccn4)CC3)c(=O)c2c1C`: “inactive”; for `CC(=O)Oc1ccccc1C(=O)Nc1ncc([N+](=O)[O-])s1`: 7 (active). Next, `COc1ccc(C(=O)OCC(=O)Nc2cccc(C(C)=O)c2)cc1OC`: “inactive”; `CCCn1c(C)cc(/C=C(\C#N)C(=O)OCC(=O)N(C)c2c(N)n(Cc3ccccc3)c(=O)[nH]c2=O)c1C`: “inactive”. For the compound `Cc1nc(-c2ccc(Cl)cc2)sc1C1(C)CC(c2ccc(Br)cc2)=NO1` (stereo not drawn), the B-score entry was “inactive”.

Turning to `O=c1c2c(nc3cc(-c4cccc(Cl)c4)[nH]n13)CCCC2`, the B-score entry was “inactive”. Take `CCc1ccc(NC(=O)N2CCc3ccccc3C2)cc1`: the B-score result is “inactive”. Next, `CC(=O)Nc1ccc(N2C(=O)CCC2=O)cc1C`: “inactive”. Next, `CN(C)N(C)C(=O)C(O)(c1ccccc1)c1ccccc1`: “inactive”; `O=C(Nc1cccc(Cl)c1)c1cc(S(=O)(=O)N2CCCCC2)c[nH]1`: “inactive”; `COc1cccc(N(CC(=O)Nc2cccc(N(C)S(C)(=O)=O)c2)S(C)(=O)=O)c1`: “inactive”.

As to `S=C(Nc1cccc(Cl)c1)Nc1ccc2c(c1)OCCO2`, the B-score is 8 (active). The same measure for `COc1ccc(C(CNC(=O)c2ccc(S(=O)(=O)Nc3ccccc3C)cc2)N2CCOCC2)cc1` (stereo not drawn): “inactive”; for `C/C(N)=C(/C#N)C(=O)COC(=O)C1CCN(C(=O)c2ccc(Cl)cc2)CC1`: “inactive”. The same measure for `Cc1cnc(C(=O)OCC(=O)NCCCc2ccccc2)cn1`: “inactive”.

In the case of `CSc1nsc(NC(=O)Nc2ccccc2)n1`, the B-score result was “inactive”. The same measure for `CCC(C)N1C(=O)S/C(=C/c2ccc(Sc3nc4ccccc4[nH]3)o2)C1=O` (stereo not drawn): 13 (active); for `CS(=O)(=O)N1CCc2nc(-c3ccccc3)sc2C1`: “inactive”. The same measure for `O=C(CN1C(=O)NC2(CCCCC2)C1=O)NCCc1c[nH]c2ccccc12`: “inactive”; for `Cc1ccc(CSc2nc(-c3ccccc3)c(C#N)c(=O)[nH]2)cc1`: “inactive”; for `Cc1cc(-c2ccc(C)c(S(=O)(=O)Nc3ccc(S(N)(=O)=O)cc3)c2)on1`: “inactive”. Next, `CCc1ccc(N(CC(=O)Nc2sc3c(c2C(=O)OC)CCCC3)S(C)(=O)=O)cc1`: “inactive”; `S=C(NCc1ccc(Cl)cc1)NC1CCCCC1`: “inactive”; `CCCN1Cc2cccc(C(=O)NCc3ccccc3)c2C1=O`: 8 (active).
